Hits are enriched below; roughly 17% of the tested compounds scored in any of these assays.
HT1080-NT tox: qHTS for induction of synthetic lethality in tumor cells producing 2HG: qHTS for the HT-1080-NT fibrosarcoma cell line; 1.6% of 360,000 active; HT-1080-NT fibrosarcoma viability, CellTiter-Glo ATP luminescence, 48 h; Potency, µM (titrated, usually from 46.1 µM), inactives show at the top dose activity, negative = less viability, actives largely listed as cytotoxic; AID 686970, 2013;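 further: NT is the 2HG producing partner of a matched IDH1 knockdown line; 0% = DMSO-treated cells and -100% = media-only wells without cells; nearly all actives have a fitted effect of over 55% in size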
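Toxicity toward the 2HG-producing NT line was scored as %Activity, normalised to DMSO and no-cell wells, from CellTiter-Glo luminescence after 48 hours' treatment.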
DT40 TDP1 CPT: qHTS for Inhibitors of human tyrosyl-DNA phosphodiesterase 1 (TDP1): qHTS in cells in presence of CPT | chicken DT40 Tdp1-/-;hTDP1 cells + 20 nM CPT, ATP luminescence, 48 h | Potency, µM (titrated, usually from 46.2 µM), for inactives: at the top dose activity change, negative = growth inhibition, actives largely listed as inhibitors | 12% of 420,000 active; further: on the % scale 0 is the no-effect control and ±100 the full control effect; nearly all actives have a fitted effect of over 55% in size
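Cell growth measured by CellTiter-Glo luminescence after a minimum 48 h, 37 C compound exposure with 20 nM CPT in Tdp1-knockout DT40 cells stably expressing hTDP1, seeded 400/well; qHTS titration format.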
HepG2 viability: qHTS for Inhibitors of TGF-b: Cytotox Counterscreen | HepG2 CAGA-GFP viability, ATP luminescence, 18 h | Potency, µM (doses to about 46.1 µM), inactives show at the highest dose activity change, negative = cytotoxicity, usual class: cytotoxic | 0.76% of 410,000 active | AID 588856, 2011
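HepG2 CAGA-GFP cells (1000/well, DMEM with 1% FBS) received compound, then TGF-beta at 500 pg/mL final, and were incubated 18 hours at 37 degrees C. Viability was read by CellTiter-Glo luminescence. Media-only wells were set as complete cell-killing and DMSO as no toxicity.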
HT1080 IDH1KD tx: qHTS for induction of synthetic lethality in tumor cells producing 2HG: qHTS for the HT-1080-IDH1KD cell line; Potency, µM (top dose mostly 46.1 µM), inactives show top-dose activity, negative = toxicity, actives largely listed as cytotoxic; HT-1080 IDH1 knockdown viability, ATP luminescence, 48 h; 2% of 360,000 active;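 further: 0% = DMSO wells and -100% = cell-free medium wells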
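Knockdown cells (IDH1KD HT-1080) received compounds 2 h after plating at 750 cells/well and were kept 48 h at 37 °C in 5% FBS RPMI. A CellTiter-Glo luminescence read gave % activity for curve fitting.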
TGFb SMAD3 inh: qHTS for Inhibitors of TGF-b; 1.2% of 410,000 active; Potency, µM (titrated, usually from 46.1 µM), for the others: at the top dose activity, negative = inhibition, most hits filed as inhibitors; HepG2 CAGA-GFP TGF-b/SMAD3 reporter, GFP fluorescence, 18 h; TGF-beta stimulated, 500 pg/mL final; AID 588855, 2011; further: on the % scale 0 is the no-effect control and ±100 the full control effect; nearly all actives have a fitted effect of over 65% in size
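Per well, imaged GFP fluorescence of HEPG2 CAGA-GFP cells gives the signal; cells get compound, then TGF-beta (500 pg/mL final), 18 h at 37 degrees C; %Activity versus -TGF-beta and +DMSO controls.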
TDP1 cell noCPT: qHTS for Inhibitors of human tyrosyl-DNA phosphodiesterase 1 (TDP1): qHTS in cells in absence of CPT. DT40 Tdp1-/- hTDP1 cells, no CPT, ATP luminescence, 48 h. AID 686978, 2013. Potency, µM (series often up to 46.2 µM), inactives show at the top dose activity change, negative = growth inhibition, actives largely listed as inhibitors. 15% of 420,000 active; further: on the % scale 0 is the no-effect control and ±100 the full control effect; nearly all actives have a fitted effect of over 55% in size
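A cellular qHTS used chicken DT40 cells lacking endogenous Tdp1 but carrying stably transfected human TDP1. Compounds were applied without camptothecin, and cell growth kinetics were judged by ATP-dependent luminescence after ≥48 hr.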
Starred values were filed as active, the others as inactive; ? = inconclusive; / = not tested or not shown; ! = not confirmed by another sample; [ ] = another dose, or the depositor's remark. The call rests on the fitted dose curve; in most records, active means well fitted curve in the direction sought with a large enough effect; inconclusive means small, poorly fitted or top-dose-only effect, or another doubt; inactive means no such curve, though single readings can be large; an effect the other way counts as inactive or inconclusive. Potency means the concentration at half of the fitted maximal effect.

SMILES	HT1080-NT tox	DT40 TDP1 CPT	HepG2 viability	HT1080 IDH1KD tx	TGFb SMAD3 inh	TDP1 cell noCPT
OC(c1ccc(F)c(F)c1)c1nc(-c2ccc(F)c(Cl)c2)cs1 (configuration not stated)	-25.1%	?	-44.7%	?	?	-28.8%
CCOC(=O)[C@]12CCC=C1N(Cc1ccccc1)C(=O)[C@H](CC(=O)NCCCCc1ccccc1)C2	?	?	/	?	/	20.6µM*
COc1ccc(-c2csc3ncnc(N4CCN(c5cccc(Cl)c5)CC4)c23)cc1	-0.8%	?	-0.7%	-10.9%	?	16.4µM*
Cc1ccc(C(=O)Nc2ccncc2)cc1[N+](=O)[O-]	-5.3%	?	-34.9%	-2.2%	-17.4%	0.731µM*
CC(C)(C)c1ccccc1OCCCCCn1ccnc1	?	?	-36.8%	?	?	?
Cc1ccsc1/C=C1/SC(N2CC(C)OC(C)C2)=NC1=O (configuration not stated)	12.1%	?	-1.8%	8.5%	8.0%	20.6µM*
C/C(CC(=O)Nc1ccccn1)=N\NC(=O)c1ccc2ccccc2c1	-2.6%	7.9%	5.9%	-16.2%	-10.9%	1.1%
Cc1ccc(NCC(=O)N/N=C/c2ccc(-c3cccc(C(F)(F)F)c3)o2)cc1	-11.9%	?	-14.8%	-18.6%	-12.8%	?
Cc1ccc(N2C(=O)N(CC(=O)Nc3ccc([N+](=O)[O-])cc3)C(=O)C2C)cc1 (configuration not stated)	-23.0%	-20.8%	-20.9%	-1.0%	-24.4%	-10.2%
CCCCCCSc1cc(-c2nc3ccc(C)cn3c2NCCCC)ccc1OC	-7.6%	?	-56.9%	-6.5%	?	?
Cc1cccc(CN2CCN(CC(=O)Nc3c(C)cccc3C)S2(=O)=O)c1	/	?	-16.5%	/	-56.2%	16.4µM*
CC1CC1c1ccc(/C=C(\C#N)C(=O)Nc2cccc(Cl)c2Cl)o1 (configuration not stated)	1.8%	?	-29.1%	1.9%	-17.8%	?
C=C(C)Cn1c(=O)c2c(nc3n2CCN3c2cc(C)cc(C)c2)n(C)c1=O	/	-24.0%	-9.7%	/	-1.9%	23.1µM*
CC1=C(C(=O)N(C)C)CC(CC(=O)NC2CC2)C(=O)N1Cc1ccccc1 (configuration not stated)	1.7%	0.8%	20.7%	0.4%	13.2%	-0.9%
O=C(O)c1ccc(-n2c(O)c(C=C3N=c4ccccc4=N3)sc2=S)cc1	-5.0%	-19.5%	-39.6%	-13.9%	-1.9%	-2.8%
Cc1ccc(Cl)cc1N1CCN(S(=O)(=O)c2cnc[nH]2)CC1	4.5%	20.6µM*	-2.8%	-6.3%	5.9%	?
O=C(CN1CCOCC1)Nc1cc(C(F)(F)F)ccc1Cl	-9.7%	-23.3%	-1.8%	8.7%	33.0%	-21.5%
COc1ccnc(Oc2ccccc2)c1C(=O)N/C=N/OCc1ccc(F)cc1Cl	?	?	-49.1%	15.8µM*	?	?
CC(C)C[C@H]1CN(CCCC[C@@H]2CNC(=O)C(=O)N2CC2CCCCC2)C(=O)C(=O)N1CC1CCCCC1	17.6%	-0.4%	/	6.9%	/	-28.4%
Cc1ccc(S(=O)(=O)N2CCOCC2)cc1NC(=O)COC(=O)Cn1c(C)csc1=O	3.2%	-19.5%	2.1%	-1.2%	-9.3%	-2.5%
OCCC1CN(Cc2cnc(-c3ccccc3)s2)CCN1Cc1ccccc1 (configuration not stated)	-9.5%	-0.3%	-11.9%	-10.8%	-5.8%	?
CC(C)(C)c1ccc(NC(=O)Nc2ccc(OCC(=O)N3CCOCC3)cc2)cc1	-28.9%	2.2%	3.7%	?	-6.9%	-20.6%
c1coc(C2=Nc3cccc4cccc(c34)N2)c1	-5.6%	14.6µM*	-5.0%	-2.1%	-1.2%	23.1µM*
COc1cc(/C=C(\C#N)C(=O)Nc2cc(C(F)(F)F)ccc2Cl)ccc1OCC(=O)Nc1cccc(C(F)(F)F)c1	-25.6%	23.1µM*	-5.1%	-25.3%	-2.8%	?
CC(C)(C)NC(=O)[C@@H]1CN(Cc2cccnc2)CCN1C[C@@H](O)C[C@@H](Cc1ccccc1)C(=O)N[C@H]1c2ccccc2C[C@H]1O	-0.3%	?	-16.5%	2.7%	22.8%	11.9µM*!
SMILES	HT1080-NT tox	DT40 TDP1 CPT	HepG2 viability	HT1080 IDH1KD tx	TGFb SMAD3 inh	TDP1 cell noCPT
C[C@@H]1CN([C@H](C)CO)C(=O)c2cc(NC(=O)Nc3ccc(C(F)(F)F)cc3)ccc2O[C@H]1CN(C)Cc1ccc(Cl)c(Cl)c1	?	?	-110.7%	?	11.2µM*	20.6µM*
COc1cc(OC)c(NS(=O)(=O)c2cc(Br)cnc2N)cc1Cl	-12.8%	-12.3%	-12.7%	-21.2%	-27.8%	-1.5%
CC(=O)Nc1ccc(NC(=O)CCc2nc3sc4c(c3c(=O)[nH]2)CCCC4)cc1	-14.2%	-18.0%	2.7%	0.6%	0.8%	-1.1%
Cc1ccc(S(=O)(=O)NCCCCCCNS(=O)(=O)c2ccc(C)cc2)cc1	-17.7%	?	-32.1%	-5.0%	?	23.1µM*
CCn1c(=O)c([N+](=O)[O-])c(NCCc2ccccc2)c2ccccc21	-14.1%	?	-21.6%	-19.4%	?	?
CC(=O)C1=C(c2ccc(Cl)c(Cl)c2)N(C(C)=O)n2cnnc2S1	/	2.59µM*	-93.7%	/	5.62µM*	2.91µM*
CCCCOc1ccc(C(O)(CCC)CCN2CCOCC2)cc1 (configuration not stated)	-7.6%	20.6µM*	-25.0%	-24.7%	?	16.4µM*
C/C(=N\NC(=S)NCCc1ccccc1)c1ccc(C)cc1	-7.1%	?	-26.1%	-3.2%	-13.0%	18.4µM*
CC(NC(=O)c1ccccc1Cl)c1ccc(-n2ccnc2)cc1 (configuration not stated)	10.1%	-0.5%	-13.8%	14.1%	-7.0%	21.4%
COc1cc(C(=O)Nc2ccc(Cl)c(C(F)(F)F)c2)cc(OC)c1OC	?	14.6µM*	8.4%	-17.2%	0.0%	23.1µM*
Cc1cccn2c(=O)cc(COc3ccc(NC(=O)C(C)C)cc3)nc12	/	4.3%	-4.1%	/	-6.0%	2.2%
